Measurements taken from article PMC8384837, “Expanding the binding specificity for RNA recognition by a PUF domain”.

Legend:
Experiment in all cases: yeast three-hybrid, YBZ-1, SC-Leu-His + 0.5 mM 3-AT, 4 days
Conditions in all cases: tags: N-Gal4 AD-HA kept; label: inside an RPR1-promoter hybrid RNA with tandem MS2 sites; ssRNA
[1] = target: PUM1 PUF domain R5-RLQ (Homo sapiens, UniProt Q14671 828-1176, C1007R;R1008L)
Method in brief: (§1)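 A centromeric plasmid in strain YBZ-1 co-expressed Pumilio-1 PUF domain libraries, randomized at the three base-contacting residues of each repeat, with matching RNA elements; the strain carries a LexA–MS2 coat fusion and a HIS3 reporter. After four days on SC-Leu (input) or SC-Leu-His + 0.5 mM 3-AT (selection), the repeat regions were PCR-amplified and Illumina-sequenced. The interaction score is the log change in variant frequency from input to selection, using log2 and a pseudocount of 1 where absent.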

[2] = target: PUM1 PUF domain R4-SPN (Homo sapiens, UniProt Q14671 828-1176, N971S;H972P;Q975N)
Method in brief: as §1

[3] = target: PUM1 PUF domain R1-KCN (Homo sapiens, UniProt Q14671 828-1176, S863K;R864C;Q867N)
Method in brief: as §1

[4] = target: PUM1 PUF domain R3-LNS (Homo sapiens, UniProt Q14671 828-1176, C935L;R936N;Q939S)
Method in brief: as §1

[5] = target: PUM1 PUF domain R5-DRD (Homo sapiens, UniProt Q14671 828-1176, C1007D;Q1011D)
Method in brief: as §1

[6] = target: PUM1 PUF domain R5-SLC (Homo sapiens, UniProt Q14671 828-1176, C1007S;R1008L;Q1011C)
Method in brief: as §1

[7] = target: PUM1 PUF domain R4-NNC (Homo sapiens, UniProt Q14671 828-1176, H972N;Q975C)
Method in brief: as §1

[8] = target: PUM1 PUF domain R8-PYW (Homo sapiens, UniProt Q14671 828-1176, N1122P;Q1126W)
Method in brief: as §1

[9] = target: PUM1 PUF domain R8-TRK (Homo sapiens, UniProt Q14671 828-1176, N1122T;Y1123R;Q1126K)
Method in brief: as §1

[10] = target: T1, PUM1 PUF domain R6-RRE (Homo sapiens, UniProt Q14671 828-1176, N1043R;Y1044R;Q1047E)
T1 sequence: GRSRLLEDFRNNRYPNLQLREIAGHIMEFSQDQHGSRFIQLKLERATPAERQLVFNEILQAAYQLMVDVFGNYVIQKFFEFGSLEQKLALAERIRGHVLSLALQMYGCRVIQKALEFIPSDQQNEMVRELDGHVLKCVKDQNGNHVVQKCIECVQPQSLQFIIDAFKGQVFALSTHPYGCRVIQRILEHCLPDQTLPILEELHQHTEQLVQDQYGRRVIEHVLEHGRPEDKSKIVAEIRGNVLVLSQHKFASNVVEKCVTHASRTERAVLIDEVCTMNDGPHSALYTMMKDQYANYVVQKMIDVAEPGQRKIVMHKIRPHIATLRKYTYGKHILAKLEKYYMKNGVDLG
Method in brief: as §1

Which binding signal [1] does the source give for “GGCUAGAACUAGUGGAUCCCCCGGCGCCCGGCGGCUCGAGCCCGGGUAAGUGUUAAUAGUCUGCAUGCCGCCGGGCGCCAUGCCUGCAGGUCGACUCUAGAAAACAUG” here?
The binding signal was 1.58 log2 enrichment (interaction score).

For “GGCUAGAACUAGUGGAUCCCCCGGCGCCCGGCGGCUCGAGCCCGGGUAAGUGUCAAUAGUCUGCAUGCCGCCGGGCGCCAUGCCUGCAGGUCGACUCUAGAAAACAUG”, which binding signal [1] is on record?
The binding signal was 2.19 log2 enrichment (interaction score).

Which binding signal [2] does the source give for “GGCUAGAACUAGUGGAUCCCCCGGCGCCCGGCGGCUCGAGCCCGGGUAAGUGUACAUAGUCUGCAUGCCGCCGGGCGCCAUGCCUGCAGGUCGACUCUAGAAAACAUG” here?
Its binding signal is 1.41 log2 enrichment (interaction score).

“GGCUAGAACUAGUGGAUCCCCCGGCGCCCGGCGGCUCGAGCCCGGGUAAGUGUAAAUUGUCUGCAUGCCGCCGGGCGCCAUGCCUGCAGGUCGACUCUAGAAAACAUG” was tested. Which binding signal [3] did it give?
The binding signal was 3.67 log2 enrichment (interaction score).

For “GGCUAGAACUAGUGGAUCCCCCGGCGCCCGGCGGCUCGAGCCCGGGUAAGUGUAAGUAGUCUGCAUGCCGCCGGGCGCCAUGCCUGCAGGUCGACUCUAGAAAACAUG”, which binding signal [4] is on record?
The binding signal was 4.27 log2 enrichment (interaction score).

Which binding signal [5] does the source give for “GGCUAGAACUAGUGGAUCCCCCGGCGCCCGGCGGCUCGAGCCCGGGUAAGUGUGAAUAGUCUGCAUGCCGCCGGGCGCCAUGCCUGCAGGUCGACUCUAGAAAACAUG” here?
The binding signal was 4.33 log2 enrichment (interaction score).

And the binding signal [6]?
The binding signal was 2.98 log2 enrichment (interaction score).

For “GGCUAGAACUAGUGGAUCCCCCGGCGCCCGGCGGCUCGAGCCCGGGUAAGUGUAUAUAGUCUGCAUGCCGCCGGGCGCCAUGCCUGCAGGUCGACUCUAGAAAACAUG”, which binding signal [2] is on record?
Its binding signal is 4.43 log2 enrichment (interaction score).

And the binding signal [7]?
Its binding signal is 3.85 log2 enrichment (interaction score).

How did the binding signal [4] turn out when “GGCUAGAACUAGUGGAUCCCCCGGCGCCCGGCGGCUCGAGCCCGGGUAAGUGUAAUUAGUCUGCAUGCCGCCGGGCGCCAUGCCUGCAGGUCGACUCUAGAAAACAUG” was run?
The binding signal was 3.52 log2 enrichment (interaction score).

Which results are given for “GGCUAGAACUAGUGGAUCCCCCGGCGCCCGGCGGCUCGAGCCCGGGUAAGUGUAAAUAGUCUGCAUGCCGCCGGGCGCCAUGCCUGCAGGUCGACUCUAGAAAACAUG”?
binding signal [8]: 3.3 log2 enrichment (interaction score); binding signal [9]: 2.15 log2 enrichment (interaction score); binding signal [6]: 0.65 log2 enrichment (interaction score); binding signal [2]: 2.58 log2 enrichment (interaction score); binding signal [10]: 4.26 log2 enrichment (interaction score); binding signal [7]: 2.42 log2 enrichment (interaction score)

How did the binding signal [9] turn out when “GGCUAGAACUAGUGGAUCCCCCGGCGCCCGGCGGCUCGAGCCCGGGUAAGCGUAAAUAGUCUGCAUGCCGCCGGGCGCCAUGCCUGCAGGUCGACUCUAGAAAACAUG” was run?
Its binding signal is 3.25 log2 enrichment (interaction score).
